Assay outcomes deposited in PubChem BioAssay by National Center for Advancing Translational Sciences (NCATS).
Rows were chosen to be rich in hits. Some 2.4% of all compounds tested hit in one or more screens of this group.
D2 ag-1 = HTS Assay for Allosteric Agonists of the Human D2 Dopamine Receptor: Primary Screen for Agonists; actives 0.53% (n = 340,000); AID 485358, 2010; D(2) dopamine receptor (Homo sapiens), P14416; activation, % at 2 µM; HEK293 T-REx D2 cells, calcium flux agonist mode;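 active = activation over 3 SD above normal in the single-dose calcium agonist read, cut at about 30% in these data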
Target sequence (P14416 whole entry, looked up): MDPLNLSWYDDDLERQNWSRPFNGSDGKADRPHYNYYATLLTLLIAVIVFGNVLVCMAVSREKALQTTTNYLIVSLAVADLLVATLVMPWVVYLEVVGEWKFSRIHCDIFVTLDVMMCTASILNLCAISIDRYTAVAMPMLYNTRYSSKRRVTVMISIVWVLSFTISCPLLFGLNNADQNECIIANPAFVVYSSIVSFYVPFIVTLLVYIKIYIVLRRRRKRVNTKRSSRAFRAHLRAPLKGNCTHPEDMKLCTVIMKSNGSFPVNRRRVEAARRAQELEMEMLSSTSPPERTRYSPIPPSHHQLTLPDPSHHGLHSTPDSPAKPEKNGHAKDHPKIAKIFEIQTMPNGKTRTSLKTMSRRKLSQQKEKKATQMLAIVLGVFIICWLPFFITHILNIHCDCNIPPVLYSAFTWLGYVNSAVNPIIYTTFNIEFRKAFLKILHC
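In this primary screen, compounds producing a positive calcium signal within 180 s of addition to tetracycline-induced, force-coupled HEK293 Trex D2 cells are flagged; cells are dye-loaded with a no-wash calcium kit beforehand.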
D2 antag = HTS Assay for Allosteric Antagonists of the Human D2 Dopamine Receptor: Primary Screen for Antagonists | inhibition, % at 10 µM | AID 485344, 2010 | D(2) dopamine receptor (Homo sapiens), P14416 | actives 2% (n = 340,000) | HEK293 TREx D2 cells, calcium flux, dopamine EC80; in the data active = inhibition above about 30%; inactive = below that, where a call was filed
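Cells plated overnight at 30 C with tetracycline; no-wash calcium dye, 30–90 min RT; 10 s baseline; compound pinned; 180 s read; EC80 dopamine added; another 180 s read.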
D2 PAM-1 = Beta-Arrestin HTS for Positive Allosteric Modulators of the Human D2 Dopamine Receptor: Potentiators | AID 624464, 2012 | potentiation, % (test concentration not listed) | actives 0.23% (n = 360,000) | DiscoveRx D2 beta-arrestin cells, luminescence, 90 min; 100% = 57 uM dopamine signal | D(2) dopamine receptor (Homo sapiens), P14416; in the data active = potentiation above about 50%
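PathHunter beta-arrestin assay in DiscoveRx D2 cells. Compounds were added with an EC20 of dopamine (50 nM final) for 90 min at 37 deg C. Luminescence was read 1 h after detection reagent, with 57 uM dopamine as the EC100 control.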
D2 PAM-2 = HTS Assay for Positive Allosteric Modulators of the Human D2 Dopamine Receptor: Primary Screen for Potentiators | potentiation, % at 10 µM | D(2) dopamine receptor (Homo sapiens), P14416 | HEK293 T-REx D2, calcium flux, EC20 dopamine potentiation | actives 0.34% (n = 340,000);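 active = potentiation over 3 SD above the plate norm, cut at about 30% in these data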
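Tetracycline-induced Hek293 Trex D2 cells, force-coupled to calcium, loaded with no-wash calcium dye. Compound added with 180 s kinetic read for agonism, then EC20 dopamine and a further 180 s read for potentiation.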
D2 ag-2 = Beta-Arrestin HTS for Positive Allosteric Modulators of the Human D2 Dopamine Receptor: Agonists | AID 624465, 2012 | activation, % (concentration not given with the values) | DiscoveRx PathHunter D2 beta-arrestin, luminescence, 90 min; 100% = 57 uM dopamine signal | D(2) dopamine receptor (Homo sapiens), P14416 | actives 0.084% (n = 360,000); in the data active = activation above about 40%
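Agonist mode: compounds alone added to overnight-plated D2 PathHunter cells for 90 min at 37 C, with 57 uM final dopamine (EC100) defining full response. Beta-arrestin recruitment detected by chemiluminescent reagent, read after 1 h at ambient temperature.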
Each line names hits and unclear results; the compound was inactive in the other large screens.

O=C(CSc1nc2ccc(N3CCOCC3)cc2c(=O)n1CCc1ccccc1)NCC1CCCO1 (centres undefined)	D2 antag 41 (no result: D2 PAM-2)
O=c1[nH]c(/C=C/c2ccc3c(c2)OCO3)c([N+](=O)[O-])c(=O)[nH]1	none (no result: D2 PAM-1, D2 ag-2)
COc1ccc(CCNC(=O)C2C3CCC(C3)C2C(=O)O)cc1OC (centres undefined)	none
O=c1[nH]c(=O)n(C2CCCO2)cc1F (centres undefined)	D2 antag 32.1
c1ccc(Cn2nnnc2CN2CCN(Cc3ccc4c(c3)OCO4)CC2)cc1	none
COc1ccc(S(=O)(=O)c2cc(NS(=O)(=O)c3ccc(Cl)cc3)c(C)c(C)c2O)cc1	none (no result: D2 antag, D2 PAM-1, D2 ag-2)
O=C(NCc1ccccc1)C(=O)Nc1nc(C23CC4CC(CC(C4)C2)C3)cs1	D2 antag 32
CCSC1=NSC2=NC(=O)/C(=C\c3coc4ccccc4c3=O)C(=N)N12	D2 ag-1 99.6, D2 PAM-1 inconclusive
O=C1OC(c2ccccc2)(c2ccc(O)cc2)c2ccccc21 (centres undefined)	none (no result: D2 ag-1, D2 antag, D2 PAM-2)
COc1ccccc1-c1cc(C(=O)N/N=C/c2ccc(C)s2)c2ccccc2n1	D2 antag 48
O=C(CSc1nc2c([nH]c3ccccc32)c(=O)n1-c1cccc(Cl)c1)N1CCCC1	none (no result: D2 antag, D2 PAM-1, D2 ag-2)
COc1ccccc1-n1c(SCC(=O)NC2CCS(=O)(=O)C2)nc2cc([N+](=O)[O-])ccc21 (centres undefined)	none
CCCCNC(=O)C1CCN(c2nc3ccccc3nc2C(F)(F)F)CC1	none (no result: D2 antag, D2 PAM-1, D2 ag-2)
CC(C)C(=O)NC(=S)Nc1ccc(S(=O)(=O)Nc2nccs2)cc1	D2 antag 39
CCOc1ccccc1NC(=O)N(C)CCc1c(C)nn(CC)c1C	none (no result: D2 antag, D2 PAM-1, D2 ag-2)
CCc1ccc(/C=N/NC(=O)c2cc(-c3ccccc3OC)nc3ccccc23)s1	D2 antag 35
Cc1nnc(NC(=O)c2ccc(S(=O)(=O)N3CC(C)CC(C)C3)cc2)o1 (centres undefined)	D2 PAM-2 35.3
COc1ccc(C(=O)NC(=S)Nc2ccccc2N2CCOCC2)cc1[N+](=O)[O-]	D2 antag 39.1
C[C@@H]1CC2OC(=O)[C@@]3(C)C(=O)CC[C@@](C)(C23)[C@@]1(O)CCc1ccoc1 (some centres undefined)	D2 antag 30.1
CCc1ccccc1NC(=O)/C(C#N)=C\c1ccc(Sc2ccccc2)o1	D2 PAM-2 40
Nc1[nH]n2c(=O)c3c(nc2c1N=Nc1ccc(Cl)cc1)CCCC3	none
COc1ccc(-c2cc(C(=O)Oc3cccc(C)c3C)c3ccccc3n2)cc1	none (no result: D2 ag-1, D2 antag, D2 PAM-1, D2 ag-2)
Cc1cccc(Oc2nc3ccccn3c(=O)c2/C=C(\C#N)c2nc3ccccc3s2)c1C	none (no result: D2 antag, D2 PAM-1, D2 ag-2)
Cc1ccc(CSCCNC(=O)c2ccc(C)cc2)cc1	D2 antag 32
c1ccc(-c2ncc(CSc3nncn3-c3ccccc3)s2)cc1	none (no result: D2 ag-1, D2 antag, D2 PAM-2)
COc1cc(NC(=O)Cn2c(=O)n(C(C)C)c(=O)c3oc4ccccc4c32)cc(OC)c1	none (no result: D2 antag, D2 PAM-1, D2 ag-2)
CCc1cccc(C)c1NC(=O)c1cc(S(=O)(=O)N(C)Cc2ccccc2)ccc1F	none (no result: D2 antag, D2 PAM-1, D2 ag-2)
CCCOc1ccc(C(=O)N(Cc2cccs2)c2ccc(C)cc2)cc1	none (no result: D2 antag, D2 PAM-1, D2 ag-2)
CC(C)COP(=O)(OCC(C)C)C(O)c1ccccc1F (centres undefined)	D2 antag 52
CC1(C)CCN2CCC(C)(C)c3c(O)ccc1c32	D2 ag-1 34.1
CC(C)Cn1c(=S)[nH]c2cc(C(=O)O)ccc2c1=O	D2 antag 31
COc1ccc2c(c1)c1nc3ccccc3nc1n2CCCN1C(=O)c2ccccc2C1=O	none
Cc1ccc(CN2CCSc3ccc(C(=O)NC4CCN(Cc5ccccc5)CC4)cc32)cc1	D2 antag 74 (no result: D2 PAM-2)
Cc1ccc(S(=O)(=O)N(CC(=O)N2CCCCC2)c2cccc(C)c2)cc1	D2 antag 32
N/C(=N\OS(=O)(=O)c1ccc(Br)cc1)c1ccncc1	D2 PAM-1 95, D2 ag-2 inconclusive
O=C(NCCOc1ccccc1F)c1cccc(S(=O)(=O)N2CCN(c3ccccc3)CC2)c1	D2 antag 35.4
Cc1nnc(N2CCN(c3ccccc3F)CC2)c2c1nnn2Cc1ccccc1Cl	none (no result: D2 antag, D2 PAM-1, D2 ag-2)
O=C(NCc1ccccc1Cl)c1ccc(CS(=O)(=O)c2ccc(Br)cc2)o1	none (no result: D2 antag, D2 PAM-1, D2 ag-2)
Cc1cccc(OCC(=O)OC(C)C(=O)Nc2ccc(Cl)cn2)c1 (centres undefined)	none
CCc1ccccc1N1C(=O)N(Cc2cc(=O)n3ccccc3n2)c2ccccc2S1(=O)=O	none (no result: D2 antag, D2 PAM-1, D2 PAM-2, D2 ag-2)
O=C(NCCc1ccccc1)c1ccc(CS(=O)(=O)c2ccc(Cl)cc2)o1	D2 antag 31
CC(=O)Oc1ccc(N2C(=O)CCC2=O)cc1	none
COc1ccc(Cl)cc1NC(=O)c1cc(S(=O)(=O)N2CCCC2)cn1C	none
CCN1CCN(c2csc3ccc(C)cc3c2=O)CC1	none (no result: D2 antag, D2 PAM-1, D2 ag-2)
Cc1ccc(CC(=O)Nc2c(C(=O)N3CCN(c4ccccc4F)CC3)oc3ccccc23)cc1	none (no result: D2 antag, D2 PAM-1, D2 ag-2)
O=C(CSc1nnnn1Cc1ccccc1)NCCc1ccccc1	D2 antag 32
Cc1ccccc1C(=O)Nc1ccnn1C1CCN(Cc2ccncc2)CC1	D2 antag 31
Cc1cc2oc(C(=O)Nc3ccc(S(=O)(=O)Nc4nccs4)cc3)cc(=O)c2cc1Cl	D2 antag 34
Cc1cc(C)c(-c2csc(NC(=O)C3=COCCO3)n2)cc1C	D2 antag 32
O=C(Nc1ccc(F)cc1)NC1CCN(Cc2ccccc2)CC1	D2 antag 53
C=CCNC(=O)c1oc2ccc(S(=O)(=O)N3CCCCC3)cc2c1C	none
O=C(NCCOCCn1c(=O)oc2ccccc21)Nc1ccc(F)cc1F	none (no result: D2 ag-1, D2 antag, D2 PAM-1, D2 ag-2)
COc1ccc(-c2nc3ccccc3o2)cc1NC(=O)C(C)(C)Oc1ccc(Br)cc1	none (no result: D2 antag, D2 PAM-1, D2 ag-2)
CCOc1ccc(OCCN(C)Cc2ccccc2)cc1	none
COc1ccc(C2Nc3cccc4cccc(c34)N2)cc1Br	D2 PAM-1 53.9 (no result: D2 ag-1, D2 antag)
CN1CCN(S(=O)(=O)c2ccc(Oc3ccc(F)cc3Br)nc2)CC1	none
Cc1ccc(-c2onc3ccc(C4(C)OCCO4)cc23)cc1	D2 PAM-1 69 (no result: D2 ag-1, D2 antag, D2 PAM-2)
COC(=O)[C@@]1(Cc2ccc(OC)cc2)[C@@H]2[C@@H](CC(=O)[C@H]2CC(=O)C(=O)N(C)C)CN1C(=O)c1ccccc1	none
CN1CCC(=C2c3ccccc3C=Cc3ccccc32)CC1	D2 antag 77
